One assay addresses Death-associated protein kinase 1 (Homo sapiens) (UniProt P53355). Conditions: at 10 µM.
Death-associated protein kinase 1 (Homo sapiens), sequence (P53355 whole entry, looked up): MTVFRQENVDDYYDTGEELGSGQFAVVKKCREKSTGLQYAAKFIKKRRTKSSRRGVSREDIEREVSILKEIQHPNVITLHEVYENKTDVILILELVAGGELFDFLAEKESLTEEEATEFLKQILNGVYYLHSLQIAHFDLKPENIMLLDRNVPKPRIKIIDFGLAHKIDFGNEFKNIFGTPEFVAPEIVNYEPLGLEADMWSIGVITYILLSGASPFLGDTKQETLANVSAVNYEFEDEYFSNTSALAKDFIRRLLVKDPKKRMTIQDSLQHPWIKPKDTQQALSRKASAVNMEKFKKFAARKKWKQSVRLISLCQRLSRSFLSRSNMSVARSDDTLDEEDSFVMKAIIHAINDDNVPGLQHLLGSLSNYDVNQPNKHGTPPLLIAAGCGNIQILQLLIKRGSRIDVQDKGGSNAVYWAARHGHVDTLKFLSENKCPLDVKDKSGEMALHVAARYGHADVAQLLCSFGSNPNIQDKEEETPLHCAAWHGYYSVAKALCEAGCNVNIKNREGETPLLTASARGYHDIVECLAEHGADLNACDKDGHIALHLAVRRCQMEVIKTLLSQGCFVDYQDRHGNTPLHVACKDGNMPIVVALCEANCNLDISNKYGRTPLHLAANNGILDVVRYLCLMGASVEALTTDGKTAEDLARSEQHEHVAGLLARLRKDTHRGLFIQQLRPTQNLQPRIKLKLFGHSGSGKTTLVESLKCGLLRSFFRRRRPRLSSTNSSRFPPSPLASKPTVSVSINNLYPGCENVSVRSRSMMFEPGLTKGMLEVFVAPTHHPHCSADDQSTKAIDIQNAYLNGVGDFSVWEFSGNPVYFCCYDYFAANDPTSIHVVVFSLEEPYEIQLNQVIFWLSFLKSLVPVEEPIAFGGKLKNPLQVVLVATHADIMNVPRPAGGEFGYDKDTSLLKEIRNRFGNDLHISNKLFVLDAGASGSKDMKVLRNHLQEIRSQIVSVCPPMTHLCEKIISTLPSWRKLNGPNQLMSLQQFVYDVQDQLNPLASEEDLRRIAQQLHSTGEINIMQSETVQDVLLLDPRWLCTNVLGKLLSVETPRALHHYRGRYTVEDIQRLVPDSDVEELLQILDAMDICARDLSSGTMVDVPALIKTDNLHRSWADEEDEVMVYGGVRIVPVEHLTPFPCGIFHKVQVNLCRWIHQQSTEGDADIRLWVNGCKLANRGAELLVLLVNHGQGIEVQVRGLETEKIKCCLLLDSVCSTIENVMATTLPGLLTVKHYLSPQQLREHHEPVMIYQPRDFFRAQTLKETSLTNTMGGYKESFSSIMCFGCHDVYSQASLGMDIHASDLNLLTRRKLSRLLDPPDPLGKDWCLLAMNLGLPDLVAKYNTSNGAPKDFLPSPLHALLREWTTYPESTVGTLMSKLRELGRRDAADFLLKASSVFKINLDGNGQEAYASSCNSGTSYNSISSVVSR
Take `O=c1c2ccccc2[nH]c(=S)n1CCN1CCC(=C(c2ccc(F)cc2)c2ccc(F)cc2)CC1`: the residual activity (commonly the signal under treatment as a percentage of the control signal) is 62%.
Same read-out and setting: under `O=[N+]([O-])c1ccc(-c2nc(-c3ccc(F)cc3)c(-c3ccncc3)[nH]2)cc1` stands 65%.
With `O=C1Nc2cc(Br)ccc2/C1=C1/Nc2ccccc2/C1=N\O`, the residual activity came to 46%.
On the same count and under the same terms, the value for `O=Nc1c(-c2c(O)[nH]c3ccccc23)[nH]c2ccccc12` was 67%; that for `CC[n+]1c(/C=C/N(C)c2ccccc2)n(-c2ccccc2)c2ccc(-c3nc4ccccc4s3)cc21` was 51%; that for `CC(C)n1cnc2/c(=N/c3cccc(Cl)c3)nc(NCCO)[nH]c21` was 94%.
Still for that read-out and setting: under `Oc1n[nH]c2nnc(-c3c(-c4ccccc4)nn4ccccc34)cc12` stands 39%.
On the same count and under the same terms, the value for `CCN(CC)CCCCN1c2ccccc2Oc2ccc(Cl)cc21` was 99%.
Regarding `Cn1nc2c3c(cccc31)C(=O)c1ccccc1-2`, the residual activity is 77%.
Same read-out and setting: under `NC(=O)c1ccc2[nH]c(-c3ccc(Oc4ccc(Cl)cc4)cc3)nc2c1` stands 98%; under `COc1cc2ncnc(N3CCN(C(=O)Nc4ccc(Oc5ccccc5)cc4)CC3)c2cc1OC`, 102%; under `CC(=O)O/N=C1\C(=C2\C(=O)Nc3cc(Br)ccc32)Nc2ccccc21`, 84%.
Same read-out and setting: the value for `Ic1cccc(CSc2nnc(-c3ccncc3)o2)c1` was 76%; that for `COc1cc2ncnc(Nc3ccc(Oc4ccccc4)cc3)c2cc1OC` was 106%.
Still for that read-out and setting: the value for `Cc1nc2cc3nc(-c4cccs4)cnc3cc2n1C` was 86%; that for `O=C1NC(=O)/C(=C/c2ccc3c(c2)OC(F)(F)O3)S1` was 81%; that for `COc1ccc(C(=O)Nc2sc3c(c2C(N)=O)CCCC3)cc1OC` was 86%.
Regarding `C[C@@H](N)[C@H]1CC[C@H](C(=O)Nc2ccncc2)CC1`, the residual activity stood at 104%.
The same measure, in the same setting: under `N#C/C(=C(\N)Sc1ccc(N)cc1)c1ccccc1C(F)(F)F` stands 78%; under `CC(C)n1cnc2c(NCc3ccccc3)nc(NCCCO)nc21`, 82%.
Same read-out and setting: under `Cn1cc(/C=C2\C(=O)Nc3ccc(S(N)(=O)=O)cc32)c2ccccc21` stands 85%.
With `O=C1NC(=O)c2cc(Nc3ccc(F)cc3)c(Nc3ccc(F)cc3)cc21`, the residual activity is 76%.
Still for that read-out and setting: the value for `Cc1ccc(S(=O)(=O)/C=C/C#N)cc1` was 87%; that for `CNc1cc2c(Nc3cccc(Br)c3)ncnc2cn1` was 60%.
On the same count and under the same terms, under `Oc1ccc(-c2nc(-c3ccc(F)cc3)c(-c3ccncc3)[nH]2)cc1` stands 76%; under `CN(C)c1ccc(/C=C2\C(=O)Nc3ccccc32)cc1`, 80%.
On the same count and under the same terms, under `O=c1cc(-c2cccc3c2Sc2ccccc2S3)oc(N2CCOCC2)c1` stands 81%.
As for `Cc1ccc(NC2=CC(=O)c3sc(C)nc3C2=O)cc1`, the residual activity amounted to 89%.
For `COc1ccc(OC)c2c(=S)c3ccccc3[nH]c12`, the residual activity came out at 93%.
Regarding `Nc1cccc(-c2cc3c(Oc4cccc(O)c4)ncnc3[nH]2)c1`, the residual activity came out at 101%.
On the same count and under the same terms, the value for `COc1ccc(CNc2nc(N(CCO)CCO)nc3c2ncn3C(C)C)cc1` was 88%; that for `Cn1cnc2cc3c(Nc4cccc(Br)c4)ncnc3cc21` was 99%.
The same measure, in the same setting: the value for `O=C1c2ccccc2-[n+]2ccc3c([nH]c4ccccc43)c21` was 84%; that for `O=C(O)c1ccc2c3c1cccc3c(=O)n1c3ccccc3nc21` was 47%.
The same measure, in the same setting: under `COc1ccc(S(=O)(=O)N(CCO)c2ccccc2CN(C)C/C=C/c2ccc(Cl)cc2)cc1` stands 65%.

For a further assay, the target named is Death-associated protein kinase 2 (Homo sapiens) (UniProt Q9UIK4). Conditions: at 1 µM.
Death-associated protein kinase 2 (Homo sapiens), sequence (Q9UIK4 whole entry, looked up): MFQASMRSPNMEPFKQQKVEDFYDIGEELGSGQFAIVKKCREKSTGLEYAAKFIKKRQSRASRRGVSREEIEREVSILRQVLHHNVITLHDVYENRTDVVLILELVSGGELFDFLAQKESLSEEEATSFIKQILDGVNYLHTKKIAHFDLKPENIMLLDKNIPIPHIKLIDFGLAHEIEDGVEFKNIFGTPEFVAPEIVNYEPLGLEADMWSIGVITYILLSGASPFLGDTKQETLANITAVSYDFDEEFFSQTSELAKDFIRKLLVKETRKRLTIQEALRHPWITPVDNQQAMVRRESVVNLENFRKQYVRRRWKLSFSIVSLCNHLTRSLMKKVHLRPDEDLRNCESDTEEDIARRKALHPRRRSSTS
With `O=c1c2ccccc2[nH]c(=S)n1CCN1CCC(=C(c2ccc(F)cc2)c2ccc(F)cc2)CC1`, the residual activity was 109%.
Turning to `O=[N+]([O-])c1ccc(-c2nc(-c3ccc(F)cc3)c(-c3ccncc3)[nH]2)cc1`, the residual activity was 108%.
On the same count and under the same terms, under `O=C1Nc2cc(Br)ccc2/C1=C1/Nc2ccccc2/C1=N\O` stands 50%; under `O=Nc1c(-c2c(O)[nH]c3ccccc23)[nH]c2ccccc12`, 73%.
Turning to `CC[n+]1c(/C=C/N(C)c2ccccc2)n(-c2ccccc2)c2ccc(-c3nc4ccccc4s3)cc21`, the residual activity turned out to be 100%.
On the same count and under the same terms, under `CC(C)n1cnc2/c(=N/c3cccc(Cl)c3)nc(NCCO)[nH]c21` stands 104%; under `Oc1n[nH]c2nnc(-c3c(-c4ccccc4)nn4ccccc34)cc12`, 62%.
Same read-out and setting: the value for `CCN(CC)CCCCN1c2ccccc2Oc2ccc(Cl)cc21` was 111%; that for `Cn1nc2c3c(cccc31)C(=O)c1ccccc1-2` was 93%.
The same measure, in the same setting: the value for `NC(=O)c1ccc2[nH]c(-c3ccc(Oc4ccc(Cl)cc4)cc3)nc2c1` was 101%.
For the molecule `COc1cc2ncnc(N3CCN(C(=O)Nc4ccc(Oc5ccccc5)cc4)CC3)c2cc1OC`, the residual activity amounted to 93%.
On the same count and under the same terms, the value for `CC(=O)O/N=C1\C(=C2\C(=O)Nc3cc(Br)ccc32)Nc2ccccc21` was 86%; that for `Ic1cccc(CSc2nnc(-c3ccncc3)o2)c1` was 96%.
Still for that read-out and setting: under `COc1cc2ncnc(Nc3ccc(Oc4ccccc4)cc3)c2cc1OC` stands 99%; under `Cc1nc2cc3nc(-c4cccs4)cnc3cc2n1C`, 105%; under `O=C1NC(=O)/C(=C/c2ccc3c(c2)OC(F)(F)O3)S1`, 95%.
Same read-out and setting: the value for `COc1ccc(C(=O)Nc2sc3c(c2C(N)=O)CCCC3)cc1OC` was 90%; that for `C[C@@H](N)[C@H]1CC[C@H](C(=O)Nc2ccncc2)CC1` was 88%; that for `N#C/C(=C(\N)Sc1ccc(N)cc1)c1ccccc1C(F)(F)F` was 98%.
As to `CC(C)n1cnc2c(NCc3ccccc3)nc(NCCCO)nc21`, the residual activity was determined as 101%.
Still for that read-out and setting: under `Cn1cc(/C=C2\C(=O)Nc3ccc(S(N)(=O)=O)cc32)c2ccccc21` stands 92%.
On the same count and under the same terms, under `O=C1NC(=O)c2cc(Nc3ccc(F)cc3)c(Nc3ccc(F)cc3)cc21` stands 77%; under `Cc1ccc(S(=O)(=O)/C=C/C#N)cc1`, 104%; under `CNc1cc2c(Nc3cccc(Br)c3)ncnc2cn1`, 86%.
On the same count and under the same terms, under `Oc1ccc(-c2nc(-c3ccc(F)cc3)c(-c3ccncc3)[nH]2)cc1` stands 110%.
Regarding `CN(C)c1ccc(/C=C2\C(=O)Nc3ccccc32)cc1`, the residual activity is 102%.
Same read-out and setting: the value for `O=c1cc(-c2cccc3c2Sc2ccccc2S3)oc(N2CCOCC2)c1` was 106%; that for `Cc1ccc(NC2=CC(=O)c3sc(C)nc3C2=O)cc1` was 99%; that for `COc1ccc(OC)c2c(=S)c3ccccc3[nH]c12` was 106%.
Turning to `Nc1cccc(-c2cc3c(Oc4cccc(O)c4)ncnc3[nH]2)c1`, the residual activity turned out to be 102%.
Turning to `COc1ccc(CNc2nc(N(CCO)CCO)nc3c2ncn3C(C)C)cc1`, the residual activity came to 102%.
The same measure, in the same setting: under `Cn1cnc2cc3c(Nc4cccc(Br)c4)ncnc3cc21` stands 96%.
On the same count and under the same terms, the value for `O=C1c2ccccc2-[n+]2ccc3c([nH]c4ccccc43)c21` was 95%; that for `O=C(O)c1ccc2c3c1cccc3c(=O)n1c3ccccc3nc21` was 31%.
On the same count and under the same terms, under `COc1ccc(S(=O)(=O)N(CCO)c2ccccc2CN(C)C/C=C/c2ccc(Cl)cc2)cc1` stands 100%.

These data come from ChEMBL document CHEMBL2218924, “A broad activity screen in support of a chemogenomic map for kinase signalling research and drug discovery” (Biochem J, 2013).
